# Laboratory results: paper PMC10812921, “Transcriptional Coactivator BOB1 (OBF1, OCA-B) Modulates the Specificity of DNA Recognition by the POU-Domain Factors OCT1 and OCT2 in a Monomeric Configuration”
# Tests used:
# [1] = target: POU1 (OCT1 POU domain) (human, UniProt P14859 260-458); test: EMSA-SELEX-seq; no BOB1; 20 mM Tris-HCl pH 7.6, 140 mM NaCl, 10% glycerol, 0.5 mM EDTA, 0.05% Triton X-100, 0.1 mg/mL BSA, 0.1 mg/mL poly(dI-dC), 5 mM DTT, room temperature, 20 min; high values mean tight binding; conditions: protein: recombinant; dsDNA, one strand shown
# Sequence of POU1 (OCT1 POU domain) (P14859 260-458): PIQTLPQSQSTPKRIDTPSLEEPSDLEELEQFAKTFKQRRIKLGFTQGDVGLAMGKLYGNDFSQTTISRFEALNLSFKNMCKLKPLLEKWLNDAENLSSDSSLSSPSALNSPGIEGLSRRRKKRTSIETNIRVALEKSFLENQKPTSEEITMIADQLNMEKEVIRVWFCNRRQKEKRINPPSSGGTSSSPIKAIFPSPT
# Outline: (§1)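 Tagged POU-domain proteins were expressed in E. coli BL21, purified under denaturing conditions and renatured. Then 30 ng was mixed with 300 ng of a PCR-amplified double-stranded random 35-nt library, with or without 28 ng coactivator protein, in 20 μL Tris–HCl pH 7.6 binding buffer for 20 min at RT. Complex bands were cut from native 6% PAGE, eluted and PCR-amplified over four rounds, then Illumina-sequenced. Binding preference is the percentage of sequenced 8-mers matching a motif pattern.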
# [2] = target: T1, POU2 (OCT2 POU domain) (human, UniProt P09086 175-386); test: as above; conditions: protein: recombinant; dsDNA, one strand shown
# T1 sequence: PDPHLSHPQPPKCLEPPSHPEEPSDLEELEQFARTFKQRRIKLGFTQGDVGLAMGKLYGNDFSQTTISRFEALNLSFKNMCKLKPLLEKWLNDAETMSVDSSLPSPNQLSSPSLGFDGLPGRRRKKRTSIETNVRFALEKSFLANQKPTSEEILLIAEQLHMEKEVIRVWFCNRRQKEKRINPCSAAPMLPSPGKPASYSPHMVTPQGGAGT
# Outline: as §1
# [3] = target: POU1 (OCT1 POU domain);BOB1 (OBF1, OCA-B) (human;human, UniProt P14859;Q16633 260-458;1-256, |); test: EMSA-SELEX-seq; with BOB1 (ternary complex band); 20 mM Tris-HCl pH 7.6, 140 mM NaCl, 10% glycerol, 0.5 mM EDTA, 0.05% Triton X-100, 0.1 mg/mL BSA, 0.1 mg/mL poly(dI-dC), 5 mM DTT, room temperature, 20 min; high values mean tight binding; conditions: protein: recombinant;recombinant; copies: 1;1; dsDNA, one strand shown
# Outline: as §1
# [4] = target: T2, POU2 (OCT2 POU domain);BOB1 (OBF1, OCA-B) (human;human, UniProt P09086;Q16633 175-386;1-256, |); test: as above; conditions: protein: recombinant;recombinant; copies: 1;1; dsDNA, one strand shown
# T2 sequence 1: T1 sequence
# T2 sequence 2: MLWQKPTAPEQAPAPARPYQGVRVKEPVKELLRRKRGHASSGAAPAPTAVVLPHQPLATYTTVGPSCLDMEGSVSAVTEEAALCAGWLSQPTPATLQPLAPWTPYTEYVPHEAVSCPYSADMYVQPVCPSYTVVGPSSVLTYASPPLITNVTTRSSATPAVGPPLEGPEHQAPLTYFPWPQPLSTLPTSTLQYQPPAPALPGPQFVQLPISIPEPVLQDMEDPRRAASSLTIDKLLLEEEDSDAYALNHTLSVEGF
# Outline: as §1
Sequence,binding signal [1],binding signal [2],binding signal [3],binding signal [4]
AGTGCAAA,0.0873 % of ANNNNAAN 8-mers,0.0593 % of ANNNNAAN 8-mers,0.126 % of ANNNNAAN 8-mers,0.0743 % of ANNNNAAN 8-mers
AATACAAC,0.0412 % of ANNNNAAN 8-mers,0.0403 % of ANNNNAAN 8-mers,0.0336 % of ANNNNAAN 8-mers,0.0545 % of ANNNNAAN 8-mers
ACGAGAAT,0.0492 % of ANNNNAAN 8-mers,0.0547 % of ANNNNAAN 8-mers,0.0347 % of ANNNNAAN 8-mers,0.0553 % of ANNNNAAN 8-mers
ATTGGAAC,0.0313 % of ANNNNAAN 8-mers,0.0426 % of ANNNNAAN 8-mers,0.0304 % of ANNNNAAN 8-mers,0.0388 % of ANNNNAAN 8-mers
AACCAAAA,0.0522 % of ANNNNAAN 8-mers,0.0449 % of ANNNNAAN 8-mers,0.0753 % of ANNNNAAN 8-mers,0.0388 % of ANNNNAAN 8-mers
ATGGGAAA,0.098 % of ANNNNAAN 8-mers,0.1 % of ANNNNAAN 8-mers,0.118 % of ANNNNAAN 8-mers,0.0784 % of ANNNNAAN 8-mers
AGACCAAG,0.0137 % of ANNNNAAN 8-mers,0.0121 % of ANNNNAAN 8-mers,0.0164 % of ANNNNAAN 8-mers,0.014 % of ANNNNAAN 8-mers
ATTAGAAG,0.0786 % of ANNNNAAN 8-mers,0.101 % of ANNNNAAN 8-mers,0.0585 % of ANNNNAAN 8-mers,0.066 % of ANNNNAAN 8-mers
ATCCCAAA,0.0263 % of ANNNNAAN 8-mers,0.0253 % of ANNNNAAN 8-mers,0.0343 % of ANNNNAAN 8-mers,0.0297 % of ANNNNAAN 8-mers
AGGTAAAA,0.129 % of ANNNNAAN 8-mers,0.1 % of ANNNNAAN 8-mers,0.146 % of ANNNNAAN 8-mers,0.085 % of ANNNNAAN 8-mers
ACAGGAAA,0.0526 % of ANNNNAAN 8-mers,0.0506 % of ANNNNAAN 8-mers,0.0702 % of ANNNNAAN 8-mers,0.0603 % of ANNNNAAN 8-mers
AGTGTAAG,0.032 % of ANNNNAAN 8-mers,0.0443 % of ANNNNAAN 8-mers,0.0406 % of ANNNNAAN 8-mers,0.0421 % of ANNNNAAN 8-mers
ATACAAAA,0.144 % of ANNNNAAN 8-mers,0.0857 % of ANNNNAAN 8-mers,0.195 % of ANNNNAAN 8-mers,0.105 % of ANNNNAAN 8-mers
AATTGAAT,0.203 % of ANNNNAAN 8-mers,0.238 % of ANNNNAAN 8-mers,0.127 % of ANNNNAAN 8-mers,0.125 % of ANNNNAAN 8-mers
AGCCCAAA,0.0164 % of ANNNNAAN 8-mers,0.0207 % of ANNNNAAN 8-mers,0.0156 % of ANNNNAAN 8-mers,0.0157 % of ANNNNAAN 8-mers
ATAAGAAC,0.0362 % of ANNNNAAN 8-mers,0.0518 % of ANNNNAAN 8-mers,0.0332 % of ANNNNAAN 8-mers,0.0438 % of ANNNNAAN 8-mers
AAACGAAT,0.0767 % of ANNNNAAN 8-mers,0.0783 % of ANNNNAAN 8-mers,0.0675 % of ANNNNAAN 8-mers,0.0792 % of ANNNNAAN 8-mers
AGCCGAAT,0.0313 % of ANNNNAAN 8-mers,0.0368 % of ANNNNAAN 8-mers,0.0281 % of ANNNNAAN 8-mers,0.033 % of ANNNNAAN 8-mers
ATCACAAC,0.0194 % of ANNNNAAN 8-mers,0.0242 % of ANNNNAAN 8-mers,0.0222 % of ANNNNAAN 8-mers,0.0165 % of ANNNNAAN 8-mers
ATTTAAAT,2.83 % of ANNNNAAN 8-mers,2.38 % of ANNNNAAN 8-mers,0.709 % of ANNNNAAN 8-mers,0.832 % of ANNNNAAN 8-mers
AAGTGAAG,0.0381 % of ANNNNAAN 8-mers,0.0409 % of ANNNNAAN 8-mers,0.0386 % of ANNNNAAN 8-mers,0.0454 % of ANNNNAAN 8-mers
AACAAAAG,0.0522 % of ANNNNAAN 8-mers,0.0518 % of ANNNNAAN 8-mers,0.0741 % of ANNNNAAN 8-mers,0.0454 % of ANNNNAAN 8-mers
AATTTAAG,0.15 % of ANNNNAAN 8-mers,0.142 % of ANNNNAAN 8-mers,0.144 % of ANNNNAAN 8-mers,0.12 % of ANNNNAAN 8-mers
AATCCAAC,0.0259 % of ANNNNAAN 8-mers,0.0288 % of ANNNNAAN 8-mers,0.016 % of ANNNNAAN 8-mers,0.0223 % of ANNNNAAN 8-mers
AGAAGAAA,0.0507 % of ANNNNAAN 8-mers,0.0685 % of ANNNNAAN 8-mers,0.055 % of ANNNNAAN 8-mers,0.0471 % of ANNNNAAN 8-mers
ACAACAAT,0.0248 % of ANNNNAAN 8-mers,0.0305 % of ANNNNAAN 8-mers,0.023 % of ANNNNAAN 8-mers,0.0305 % of ANNNNAAN 8-mers
AGGCAAAC,0.0866 % of ANNNNAAN 8-mers,0.0512 % of ANNNNAAN 8-mers,0.157 % of ANNNNAAN 8-mers,0.0817 % of ANNNNAAN 8-mers
ATCGAAAC,0.0275 % of ANNNNAAN 8-mers,0.0236 % of ANNNNAAN 8-mers,0.0316 % of ANNNNAAN 8-mers,0.0215 % of ANNNNAAN 8-mers
ATGGCAAT,0.0545 % of ANNNNAAN 8-mers,0.0719 % of ANNNNAAN 8-mers,0.0484 % of ANNNNAAN 8-mers,0.0578 % of ANNNNAAN 8-mers
AGCAAAAG,0.0442 % of ANNNNAAN 8-mers,0.0322 % of ANNNNAAN 8-mers,0.062 % of ANNNNAAN 8-mers,0.0429 % of ANNNNAAN 8-mers
